TDP1 cell CPT: DT40-hTDP1 cell growth loss with CPT; chicken DT40 Tdp1-/-;hTDP1 cells + 20 nM CPT, ATP luminescence, 48 h; Potency, µM (series often up to 46.2 µM), hits mostly inhibitors; actives 12% (n = 420,000); note: nearly all actives have a fitted effect of over 55% in size
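Chicken DT40 Tdp1-/- cells stably complemented with human TDP1 were seeded at 400 cells/well in medium containing 20 nM camptothecin, exposed to pin-transferred compounds, and grown at 37 °C for at least 48 hr. Viability was read as ATP luminescence.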
DT40 TDP1 no CPT: qHTS for Inhibitors of human tyrosyl-DNA phosphodiesterase 1 (TDP1): qHTS in cells in absence of CPT; DT40 Tdp1-/- hTDP1 cells, no CPT, ATP luminescence, 48 h; Potency, µM (titrated, usually from 46.2 µM), actives largely listed as inhibitors; actives 15% (n = 420,000); AID 686978, 2013; note: nearly all actives have a fitted effect of over 55% in size
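A cellular qHTS used chicken DT40 cells lacking endogenous Tdp1 but carrying stably transfected human TDP1. Compounds were applied without camptothecin, and cell growth kinetics were judged by ATP-dependent luminescence after ≥48 hr.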
HT1080-NT tox: kills 2HG-producing HT-1080-NT fibrosarcoma cells; HT-1080-NT fibrosarcoma viability, CellTiter-Glo ATP luminescence, 48 h; Potency, µM (doses to about 46.1 µM), actives largely listed as cytotoxic; actives 1.6% (n = 360,000); AID 686970;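 note: NT is the 2HG producing partner of a matched IDH1 knockdown line; nearly all actives have a fitted effect of over 55% in size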
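Fibrosarcoma NT cells, 750 per well in 5% FBS RPMI, were exposed to compound for 48 hours. Viability: CellTiter-Glo luminescence.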
HT1080 IDH1KD tx: kills HT-1080 cells with IDH1 knockdown; HT-1080 IDH1 knockdown viability, ATP luminescence, 48 h; Potency, µM (titrated, usually from 46.1 µM), usual class: cytotoxic; actives 2% (n = 360,000)
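Viability of IDH1-knockdown HT-1080 fibrosarcoma cells was assessed by CellTiter-Glo after 48 h at 37 °C with titrated compound; concentration-effect curves were classified by fit quality and response size.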
IL1B secr inh: blocks inflammasome-driven IL-1 beta release. actives 4.7% (n = 360,000). THP-1 LPS/ATP IL-1B secretion, AlphaLISA, 16 h; active compounds read low. activity change, % at 57.5 µM. AID 743279; in the data active = activity change below about -50%; inconclusive = mostly about -30% to -49%
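THP-1 cells pretreated 1 hr with compounds (up to 57.5 uM final), then stimulated with LPS (250 ng/mL final) plus ATP (1.25 mM final); secreted IL-1B measured by AlphaLISA after 16 hr, decreased signal indicating inhibition.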
Numbers stand for hits; i = inactive; ? = inconclusive; nt = no result shown. Rows were chosen to be rich in hits. Some 19% of all compounds tested hit in one or more screens of this group. Unless noted, calls come from the whole dose curve; as a rule, active = well fitted curve in the direction sought with a large enough effect; inconclusive = small, poorly fitted or top-dose-only effect, or another doubt; inactive = no such curve, though single readings can be large; an effect the other way counts as inactive or inconclusive.

SMILES	TDP1 cell CPT	DT40 TDP1 no CPT	HT1080-NT tox	HT1080 IDH1KD tx	IL1B secr inh
COc1ccc(CN2CCNC(=O)C2CC(=O)NC2CCCC2)c(OC)c1 (configuration not stated)	i	i	i	i	i
Cc1nnc(C)c2c(C)n(Cc3ccc4c(c3)OCO4)c(C)c12	13µM	16µM	i	i	i
CC[C@H]1OC(=O)[C@H](C)[C@@H](O[C@H]2C[C@@](C)(OC)[C@@H](O)[C@H](C)O2)[C@H](C)[C@@H](O[C@@H]2O[C@H](C)C[C@H](N(C)C)[C@H]2O)[C@](C)(OC)C[C@@H](C)C(=O)[C@H](C)[C@@H](O)[C@]1(C)O	i	i	i	i	i
CCOC(=O)CNC(=O)CSc1cn(CC(=O)N2CCCCCC2)c2ccccc12	i	i	nt	nt	nt
CCN(CC(=O)Nc1ccc2c(c1)OCCO2)C(=O)COc1ccc(C(C)=O)cc1	i	i	i	i	i
Cc1cc(C)n2nc(C(=O)Nc3cccc(S(=O)(=O)N4CCCC4)c3)nc2n1	i	i	i	i	i
CN(C)c1ccc(/C=C/CNC[C@H]2O[C@@H](n3ccc(N)nc3=O)[C@H](O)[C@@H]2O)cc1	i	i	i	i	i
COc1ccc(C2c3c(n(C)c4ccccc34)C(=O)N2CC(=O)Nc2ccccc2Cl)cc1 (configuration not stated)	?	26µM	nt	nt	nt
Cc1ccc(-n2ncc(C(=O)N3CCN(Cc4ccccc4)CC3)c2C2CCN(C(=O)OC(C)(C)C)CC2)cc1	?	i	nt	nt	nt
CCOC(=O)c1ccc(NC(=O)C(=O)NCC2(c3ccc(OC)cc3)CCOCC2)cc1	?	14.6µM	i	i	i
Cc1ccc(C2=C(c3ccc([N+](=O)[O-])cc3)C(=O)OC2)cc1C	?	18.4µM	i	i	i
Cc1ccc(C(=O)OCC(=O)Nc2c(C)n(C)n(-c3ccccc3)c2=O)cc1[N+](=O)[O-]	i	i	i	i	i
CC(=O)N1c2ccc(S(=O)(=O)NCc3ccccc3Cl)cc2CC1C (configuration not stated)	?	7.31µM	i	i	i
O=C(O)c1cccc2cccnc12	i	i	i	i	i
CC(C)NC(=O)N1CCC2(CC1)CCN(C(=O)c1cnccn1)CC2	i	i	nt	nt	nt
Cc1ccc2[nH]c3c(=O)n(CC(=O)N4CCCCC4)ncc3c2c1	i	i	nt	nt	nt
CC(C)CNc1nc(Oc2ccc(=O)n(C)n2)nc(N2CCOCC2)n1	i	i	i	i	i
CCc1ccc(-n2c(SCc3ccccc3F)nc3[nH]ncc3c2=O)cc1	21µM	16µM	nt	nt	nt
Cc1c(C(=O)NCc2ccc(F)cc2)oc2ccc(S(=O)(=O)N3CCCCC3)cc12	23µM	?	nt	nt	nt
O=C(CCCN1C(=O)c2cccc3cccc(c23)C1=O)N1CCN(c2ccc(F)cc2)CC1	?	16.4µM	i	i	-53.5
S=c1[nH]nc(-c2n[nH]c3c2CCC3)n1/N=C/C=C/c1ccco1	i	i	i	i	i
CCCc1nnc(NC(=O)c2cn(CC)c3cc(N4CCN(C)CC4)c(F)cc3c2=O)s1	i	?	i	i	i
Cn1c(=O)c2c(nc(CN3CCN(c4ccccc4)CC3)n2Cc2c(F)cccc2Cl)n(C)c1=O	21µM	8.2µM	i	i	i
O=C(CNC(=O)C(c1ccccc1)c1ccccc1)N/N=C/c1ccc(O)cc1O	5.8µM	6.5µM	?	7.3µM	i
CSc1ncc2c(=O)[nH]c(-c3ccccc3)nc2n1	i	i	?	?	-74
Cc1ccc(S(=O)(=O)N2CCCCC2)cc1NC(=O)c1cncc(Br)c1	?	?	i	i	i
Cc1ccc(C(=O)c2c(NC(=O)c3cccnc3)sc3c2CCCC3)cc1	i	i	i	i	i
CCCc1cc(=O)n2[nH]c(SCc3ccc(Cl)cc3)nc2n1	?	i	i	i	-72
O=C(Nc1cc(Cl)cc(Cl)c1)N[C@@H]1CC[C@@H](CCNS(=O)(=O)c2cccc(F)c2)O[C@@H]1CO	?	16µM	18µM	?	i
COc1ccc(N(C(=O)c2snc(C(N)=O)c2N)C(C(=O)NCc2ccc(F)cc2)c2ccc(O)cc2)cc1 (configuration not stated)	?	?	i	?	-88

Assay outcomes as filed in PubChem.
